Values joined by “and” are separate entries in the source; they are usually repeats but may differ in a detail not shown here. Identical values can stand only once. About 83,000 compounds went through this panel and 20% of them were active in at least one assay; those are over-represented in the sample as a whole.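 Compound tested at a single concentration for 48 hours in 96-well plates; a percent growth value below 10 was scored as active.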 Active and inactive are the calls of the source.

In the assay the test system is MDA-MB-468 breast. The experiment in a line: NCI-60 one-dose screen, 48 h (100 = growth as untreated, 0 = no growth, -100 = all killed). The following applies: 10 µM unless noted.
As to `O=C(OC[C@@H]1CO1)c1cccc2c(=O)c3ccccc3[nH]c12`, the growth is -52% (active).
As for `CC(=O)O[C@H]1CC[C@@]2(C)[C@@H](CC[C@@H]3[C@@H]2CC[C@]2(C)C=C(C=O)C[C@@H]32)C1`, the growth is 111% (inactive).
Consider `Cc1cccc(Cl)c1N`, for which the growth was 110% (inactive).
As for `O=C(O)c1ccc(-n2cc(CNc3ccc(Cl)cc3)c(-c3ccccc3)n2)cc1`, the growth is 102% (inactive).
Under `O=C(Nc1ccccc1O)c1ccc(CNc2ccnc(C(F)(F)F)c2)cc1` stands 90.7% (inactive); under `O=C(N/N=C/c1ccc(Oc2ccccc2)cc1)c1cnn2c1NC(c1ccccc1)C2` (stereo not given), 30.2% (inactive).
With `C=CCN(CCOC(=O)c1ccc([N+](=O)[O-])cc1)CCOC(=O)c1ccc([N+](=O)[O-])cc1`, the growth is 105% (inactive).
Regarding `CC(/C=N/N1C(=O)c2ccccc2C1=O)c1ccccc1` (stereo not given), the growth is 95.9% (inactive).
As for `Oc1ccc(CSc2nnc(-c3ccc(Cl)cc3)o2)c2cccnc12`, the growth was 26.3% (inactive).
Turning to `Clc1ccccc1Nc1nnc(-c2ccncc2)s1`, the growth is 110% (inactive).
Regarding `C#Cc1cc(OC)c(C(=O)Nc2ccc(F)cc2C(=O)Nc2cccc(S(=O)(=O)C(F)(F)F)c2)cn1`, the growth is -31.3% (active).
As to `Nc1ncc(-c2ccc3ncnc(N4CCc5ccc(Cl)cc54)c3c2)cc1C(F)(F)F`, the growth is -36% (active).
The same measure for `CN(C)c1ccc(/C=C\c2cccc[n+]2C)cc1`: 4.18% (active); for `C#C[C@]1(O)CC[C@H]2[C@@H]3CC=C4c5sc(NCc6ccccc6)nc5CC[C@]4(C)[C@H]3CC[C@@]21C`: 45.4% (inactive).
Take `COc1ccc(C(CC(=O)c2ccc3c(c2)OCO3)C(=O)O)cc1OC` (stereo not given): the growth is 114% (inactive) and 103% (inactive).
With `CCNc1nc2c(cnn2C)c(=O)[nH]1`, the growth was 97.4% (inactive).
Under `COC(=O)[C@H](Cc1cn(C)cn1)NC(=O)[C@@H](NC(=O)Nc1cc(C(F)(F)F)cc(C(F)(F)F)c1)C(C)C` stands -60.4% [100 µM] (active); under `O=C(N/N=C/c1cccc(O)c1)c1ccccc1Nc1cccc(C(F)(F)F)c1`, 27% (inactive).
Consider `Nc1nc(-c2cccc3ccccc23)cc2ccccc12`, for which the growth is -4.35% (active).
Take `O=C(Cc1nc2cc(Cl)c(Cl)cc2nc1CC(=O)c1ccccc1)c1ccccc1`: the growth was -55% (active).
In the case of `COc1ccc(Cn2cc3c(c2-c2ccccc2)CCc2cnoc2-3)cc1`, the growth was 55.2% (inactive).
Under `COc1ccc(NC(=O)c2sc3nc(C)c(C(=O)c4ccccc4)cc3c2N)cc1` stands 83.9% (inactive); under `COc1ccc(S(=O)(=O)c2ccc(C(N)=O)cc2)cc1NC(=O)c1[nH]c(C)c2c1CCCCC2=O`, 31.9% (inactive); under `O=C1COCCN1c1ccc(NCc2cn(Cc3cccc4ccccc34)c3ccccc23)cc1`, -24.8% (active).
As to `CCCNC(=O)Nc1ccc2cc3ccc(NC(=O)NCCC)cc3nc2c1`, the growth was -52.4% (active).
In the case of `OC(CNC1CCCCC1)Cn1c2ccc(I)cc2c2cc(I)ccc21` (stereo not given), the growth was 67.4% (inactive).
Consider `N#CC(=S)Nc1ccc(Cl)c(Cl)c1`, for which the growth was -5.08% (active).
As to `FC(F)(F)c1cc(Br)cc(-c2cc(-c3ccc4c(c3)OCCO4)[nH]n2)c1`, the growth is 40.6% (inactive).
Under `Nc1ccccc1SC1CC(=O)N(c2ccc(Cl)c(Cl)c2)C1=O` (stereo not given) stands 80.4% (inactive); under `CC(=O)C1CCC2C3CC=C4CC(SC(=N)N)CCC4(C)C3CCC12C` (stereo not given), -36.8% (active).
For `O=C(/C=C/c1cccc(Cl)c1Cl)Nc1ncc(Cc2ccccc2Cl)s1`, the growth is 10.4% (inactive).
For the molecule `COC[C@H](C)n1c(C2CCOCC2)nc2cnc3cc(-c4c(C)noc4C)c(OC)cc3c21`, the growth was 54.5% (inactive).
`COc1ccc(NC(=O)c2sc3nc(C)c(C(=O)/C=C/c4ccccc4)cc3c2N)cc1`: the growth is 44.4% (inactive).
For `NNC(=O)N/N=C1\C(=O)N(c2nccs2)C(=O)C(=O)C1c1nc2ccccc2s1` (stereo not given), the growth was 106% (inactive).
With `CNC(=O)c1cc(Oc2cccc3nc(NC(=O)Nc4ccc(F)cc4F)ccc23)ccn1`, the growth was 42.1% (inactive).
For `COc1cc(OC)cc(C2CC(=O)Nc3c2c(C)nn3-c2nc3ccccc3[nH]2)c1` (stereo not given), the growth is 46.6% (inactive).
With `COc1ccc2c(c1)NC(=O)CN2c1nc(C)nc2ccccc12`, the growth was 9.26% (active).
As for `CC(C)=CCC[C@H](C)c1ccc(C)c2c1OCN(CCO)C2`, the growth was 82.5% (inactive).
`NCCNC(=O)c1cccc(COc2ccccc2NC(=O)c2cc(Br)c(Br)[nH]2)c1`: the growth is 85.1% (inactive).
The same measure for `c1ccc(C(c2nc3ncncc3[nH]2)N2CSc3nc4ccccc4n3C2)cc1` (stereo not given): 94.8% (inactive).

These data come from PubChem BioAssay (NCI).
